High-throughput results as filed in PubChem.
In the library only some 19% were active in any assay of this set; here they are far more common.
HT1080-NT tox: kills 2HG-producing HT-1080-NT fibrosarcoma cells; HT-1080-NT fibrosarcoma viability, CellTiter-Glo ATP luminescence, 48 h; Potency, µM (top dose mostly 46.1 µM), inactives show top-dose activity, negative = less viability, most hits filed as cytotoxic; 1.6% of 360,000 active;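 also: NT is the 2HG producing partner of a matched IDH1 knockdown line; potency is read from the fitted curve at half-maximal effect; 0% = DMSO-treated cells and -100% = media-only wells without cells; nearly all actives have a fitted effect of over 55% in size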
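Viability of the 2HG-overproducing fibrosarcoma line after 48 hours of compound exposure at 37 degrees C was determined by luminescence with CellTiter-Glo, and concentration-effect curves were then fitted and categorized.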
TDP1 cell CPT: DT40-hTDP1 cell growth loss with CPT; Potency, µM (top dose mostly 46.2 µM), for the others: at the top dose activity change, negative = growth inhibition, actives largely listed as inhibitors; 12% of 420,000 active; AID 686979; chicken DT40 Tdp1-/-;hTDP1 cells + 20 nM CPT, ATP luminescence, 48 h; also: potency is read from the fitted curve at half-maximal effect; nearly all actives have a fitted effect of over 55% in size
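Cell growth measured by CellTiter-Glo luminescence after a minimum 48 h, 37 C compound exposure with 20 nM CPT in Tdp1-knockout DT40 cells stably expressing hTDP1, seeded 400/well; qHTS titration format.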
HT1080 IDH1KD tx: toxicity to HT-1080 IDH1 knockdown cells (counter line); HT-1080 IDH1 knockdown viability, ATP luminescence, 48 h; Potency, µM (highest dose often 46.1 µM), inactives show at the top dose activity, negative = toxicity, actives largely listed as cytotoxic; 2% of 360,000 active;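 also: potency is read from the fitted curve at half-maximal effect; 0% = DMSO wells and -100% = cell-free medium wells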
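Knockdown cells (IDH1KD HT-1080) received compounds 2 h after plating at 750 cells/well and were kept 48 h at 37 °C in 5% FBS RPMI. A CellTiter-Glo luminescence read gave % activity for curve fitting.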
IL-1B inflam inh: blocks inflammasome-driven IL-1 beta release. THP-1 LPS/ATP IL-1B secretion, AlphaLISA, 16 h; active compounds read low. activity change, % at 57.5 µM. 4.7% of 360,000 active; in the data active = activity change below about -50%; inconclusive = mostly about -30% to -49%
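THP-1 cells pretreated 1 hr with compounds (up to 57.5 uM final), then stimulated with LPS (250 ng/mL final) plus ATP (1.25 mM final); secreted IL-1B measured by AlphaLISA after 16 hr, decreased signal indicating inhibition.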
TDP1 cell noCPT: qHTS for Inhibitors of human tyrosyl-DNA phosphodiesterase 1 (TDP1): qHTS in cells in absence of CPT. DT40 Tdp1-/- hTDP1 cells, no CPT, ATP luminescence, 48 h. Potency, µM (top dose mostly 46.2 µM), inactives show at the highest dose activity change, negative = growth inhibition, usual class: inhibitors. 15% of 420,000 active. AID 686978, 2013; also: potency is read from the fitted curve at half-maximal effect; nearly all actives have a fitted effect of over 55% in size
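Growth kinetics read by CellTiter-Glo luminescence after ≥48 hr at 37 °C. Cells: DT40 Tdp1-/- stably carrying human TDP1, 400 per well, compound exposure in the absence of CPT (DMSO vehicle).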
* hit, by the source's call; i = inactive; ? = inconclusive; . = not tested or not shown; [ ] = dose if it differs, or a comment. Unless noted, calls follow the shape of the dose curve; as a rule, active = well fitted curve in the direction sought with a large enough effect; inconclusive = small, poorly fitted or top-dose-only effect, or another doubt; inactive = no such curve, though single readings can be large; an effect the other way counts as inactive or inconclusive. Unless noted, % is scaled to controls: 0 for no effect and ±100 for the full control effect.

SMILES	HT1080-NT tox	TDP1 cell CPT	HT1080 IDH1KD tx	IL-1B inflam inh	TDP1 cell noCPT
Oc1ccccc1C1C=C(c2ccc3c(c2)OCO3)NC(c2ccc(Br)cc2)N1 (configuration not stated)	.	11.2µM*	.	.	11.2µM*
COC(=O)c1ccc2c(c1)sc(=NC(=O)CCS(=O)(=O)c1ccccc1)n2C	10.5%	?	8.9%	-21.3	?
CCOC(=O)CSc1nnc(Cc2ccc(OC)cc2)n1-c1ccccc1	-1.5%	14.6%	-2.3%	8.6	-1.0%
O=C(O)C1CC=CCC1C(=O)NCCc1cccc(Cl)c1 (configuration not stated)	-10.2%	-22.1%	-10.1%	30.5	-9.3%
Oc1ccc(Br)cc1C1C=C(c2ccc3c(c2)OCO3)NC(c2ccc(Br)cc2)N1 (configuration not stated)	.	10µM*	.	.	7.94µM*
CCN1CCN(C(=O)CCc2nnc3ccc(N4CCC5(CC4)OCCO5)nn23)CC1	3.0%	1.9%	5.9%	-0.8	3.1%
O=C1C=C(c2ccccc2Oc2ccccc2)C[C@@H](c2ccc3c(c2)OCO3)C1	-13.0%	16.4µM*	-4.0%	-58.0*	?
CCOC(=O)C1CC2CC(C1)CN(C(=O)C1CCCCC1)C2 (configuration not stated)	8.4%	-13.5%	0.4%	15.2	-3.8%
O=C(COc1ccccc1C(=O)OCC(=O)N1CCOCC1)Nc1ccc(Br)cc1	0.7%	15.8µM*	3.4%	.	14.1µM*
CC/C(=N\NC(=O)CNC(=O)/C=C/c1ccco1)c1ccccc1	10.7%	-4.8%	5.8%	11.8	-14.1%
Cc1ccc(S(=O)(=O)N(C)C)cc1NC(=O)COC(=O)/C=C/c1ccc2ccccc2n1	-1.6%	?	?	-106.3*	?
Cc1cccc(C)c1OCC(=O)N(Cc1ccco1)C1CCS(=O)(=O)C1 (configuration not stated)	9.1%	-10.3%	-5.8%	-16.2	-7.7%
O=C(c1ccc(Cl)c(S(=O)(=O)N2CCOCC2)c1)N(c1ccccn1)C1CCCCC1	12.0%	?	8.5%	28.6	16.4µM*
COc1ccc(C(CNC(=O)CNC(=O)c2cccc(C)c2)N2CCCCC2)cc1 (configuration not stated)	4.6%	-34.1%	6.7%	-4.5	-3.7%
FC(F)C(F)(F)Oc1cccc(Nc2nccn3c(-c4cccc5cccnc45)cnc23)c1	-16.5%	25.9µM*	?	-20.2	23.1µM*
CCn1c(-c2cccnc2)nc2cc(NC(=O)COC)cc(C(=O)N3CCOc4ccccc4C3)c21	.	1.6%	.	.	-12.1%
O=C(CCS(=O)(=O)c1cccc2nonc12)Nc1ccc(F)cc1F	.	-0.6%	.	.	-3.0%
CC1COc2ccccc2N1C(=O)c1ccc(Cl)cc1 (configuration not stated)	1.7%	-7.0%	5.9%	15.8	-20.3%
O=S(=O)(c1cc(Cl)cc(Cl)c1)N1CCC2CC1c1cc(Cl)ccc12 (configuration not stated)	4.5%	?	4.6%	20.3	?
O=C1COc2ccc(C(=O)CSc3nc4ccccc4c(=O)n3-c3ccc(Cl)c(Cl)c3)cc2N1	0.3%	23.1µM*	0.9%	84.1	?
O=C(NCc1cccs1)C1CC(c2ccc(Cl)cc2)=NO1 (configuration not stated)	-21.7%	13µM*	?	3.8	11.6µM*
Cc1cccc(NC(=S)N/N=C2\CC(C)(C)Oc3ccc(O)cc32)c1	-18.3%	3.66µM*	-16.1%	?	2.59µM*
CSc1cccc(NC(=O)Cn2cnc(S(=O)(=O)N3CCCC3)c2)c1	22.8%	4.3%	7.0%	23.0	22.2%
CCOc1ccc(NC(=O)CSc2ncn[nH]2)cc1	1.3%	-4.4%	4.0%	-3.1	8.9%
Cc1ccc(CNC(=O)CCCc2cn(C)c3ccccc23)cc1	-12.2%	?	-10.7%	5.5	?
SMILES	HT1080-NT tox	TDP1 cell CPT	HT1080 IDH1KD tx	IL-1B inflam inh	TDP1 cell noCPT
COc1ccc(NC(=O)C2CCC(CNS(=O)(=O)c3cccc4nsnc34)CC2)cc1OC (configuration not stated)	.	?	.	.	16.4µM*
CCCNC(=O)COc1ccc(-c2nn(C)c(=O)c3ccccc23)cc1	-1.9%	?	1.9%	15.8	20.6µM*
CCc1nc2sc3c(c2c(=O)n1CCO)CCC3	-10.1%	-10.7%	-0.3%	34.9	-8.9%
Cc1cc(NC(=O)COC(=O)C2=NN(c3ccccc3)C(=O)CC2)c([N+](=O)[O-])cc1C	3.6%	-0.4%	5.2%	-0.2	-12.7%
CCn1c(=O)c2cc(C(=O)NCCc3cc(OC)ccc3OC)sc2c2ccccc21	.	-2.5%	.	.	8.2µM*
COc1cccc(CN2CCC2(C)C(=O)NCc2cccc(C(F)(F)F)c2)c1OC (configuration not stated)	?	13µM*	?	-1.2	13µM*
CNC(=O)COC(=O)/C=C/c1cccc(F)c1	10.6%	7.6%	1.5%	28.6	-1.7%
CC(=O)N1CCCc2cc(S(=O)(=O)NCc3ccc(N(C)C)cc3)ccc21	.	?	.	.	20.6µM*
COc1ccc(N2CC(NC(=O)Cc3cccs3)CC2=O)cc1OC (configuration not stated)	.	-10.6%	.	.	-0.2%
CS(=O)(=O)c1ccc(Cl)c(NC(=O)Cc2c(F)cccc2Cl)c1	28.1%	0.0%	1.9%	-2.1	16.1%
COc1ccc(-c2csc(NC(=O)CSc3ccc(Br)cc3)n2)c(OC)c1	-3.4%	18.4µM*	-4.1%	-1.1	16.4µM*
Cc1cc(C)n(CCC(=O)Nc2ccc(Cl)cc2)n1	.	3.0%	.	.	-6.6%
S=C(NCc1ccco1)Nc1cc(-c2ccccc2)[nH]n1	-11.3%	11.6%	-24.3%	.	?
Cc1cccc(OCCCC(=O)NNC(=O)c2ccccn2)c1	?	6.51µM*	?	88.8	7.31µM*
CCN(CC)S(=O)(=O)c1ccc(N2CCN(C)CC2)c(NC(=O)CSCC(=O)Nc2cccc(C)c2)c1	-3.4%	?	-1.2%	-7.8	?
CNc1cccccc1=S	0.2%	3.26µM*	10.3%	8.0	4.61µM*
Cc1oc(-c2ccccc2F)nc1CSCC(=O)NCc1ccc2c(c1)OCO2	-4.5%	-23.2%	-10.6%	?	?
Cc1cccc(NC(=O)Nc2c(C)[nH]c(=O)[nH]c2=O)c1C	-8.5%	-7.2%	9.5%	-4.9	15.8%
COCCn1c(SCC(=O)Nc2ccc(OC)c(S(N)(=O)=O)c2)nc2ccccc2c1=O	-13.3%	7.1%	-5.0%	-13.0	-22.3%
CCc1ccc(OCC(=O)NC(NC(=S)Nc2ccccc2OC)C(Cl)(Cl)Cl)cc1 (configuration not stated)	-9.5%	?	-14.3%	-14.6	?
COc1ccc(CCC(C)N2CCC(CO)(Cc3ccccc3)CC2)cc1 (configuration not stated)	-22.0%	?	-18.0%	-56.5*	?
COC1=CC(=O)C=C(OC)C1(O)CC(C)=O	-0.3%	4.11µM*	5.0%	0.5	3.66µM*
COc1cc(C(C)=O)ccc1Oc1ncccn1	-8.6%	4.2%	-8.3%	-5.8	0.5%
c1csc(-c2nc(N3CCOCC3)c3ccccc3n2)c1	-20.4%	?	-20.8%	-16.8	?
